Data on 27 compounds can be found in PubChem BioAssay (NCATS).

SMILES strings stand for the structures. Values joined by “and” are separate entries in the source; they are usually repeats but may differ in a detail not shown here. Identical values can stand only once. Results filed as inconclusive are left out. Entries that show only a call come without a potency. Some structures have more than one record in an assay (separate samples or runs), and their calls can disagree. Active and inactive are the calls of the source. Calls come from the whole dose curve; as a rule, active = well fitted curve in the direction sought with a large enough effect; inconclusive = small, poorly fitted or top-dose-only effect, or another doubt; inactive = no such curve, though single readings can be large; an effect the other way counts as inactive or inconclusive.

In assay [1] the target is Guanine nucleotide-binding protein G(i) subunit alpha-1 (Homo sapiens) (UniProt P63096). The assay is described as follows: qHTS Assay for Inhibitors of RGS12 GoLoco Motif Activity (Green Fluorophore) (AID 879).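 Note: negative values mean loss of peptide binding seen as reduced polarization.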 The essentials:
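A drop in FITC polarization marked displacement of the FITC-tagged RGS12 GoLoco peptide (10 nM) from Gαi1 (50 nM). Compounds were incubated 10 min at room temperature in Tris pH 7.5 buffer containing 150 mM NaCl, 0.1 mM GDP and 0.05% NP40; unlabeled peptide titration served as control.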
(In general: In qHTS, concentration-response curves come from the screen itself.)

Assay [2] concerns the target Cytochrome P450 2C9 (Homo sapiens) (UniProt P11712). The assay is described as follows: qHTS Assay for Inhibitors and Substrates of Cytochrome P450 2C9 (AID 883). Note: nearly all actives have a fitted effect of over 60% in size. Note: potency is the fitted concentration of half-maximal effect. The essentials:
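CYP2C9 deoxyluciferin hydroxylation, 37C, 60 min with NADPH regeneration; 10nM enzyme, 100uM Luciferin-H (KM). Glo detection reagent stopped reaction; luminescence normalized to sulphaphenazole (57uM) full inhibition.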

For assay [3], the target named is Cytochrome P450 3A4 (Homo sapiens) (UniProt P08684). The assay can be described thus: qHTS Assay for Activators of Cytochrome P450 3A4 (AID 885). Note: nearly all actives have a fitted effect of over 65% in size. Note: potency is the fitted concentration of half-maximal effect. The essentials:
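CYP3A4 activity: Luciferin-PPXE O-dealkylation, 25uM substrate, 200mM KPO4, RT throughout. Read-out is luciferase luminescence; higher values reflect activation.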

For assay [4], the target named is Cytochrome P450 2D6 (Homo sapiens) (UniProt P10635). The assay is described as follows: qHTS Assay for Inhibitors and Substrates of Cytochrome P450 2D6 (AID 891). Note: nearly all actives have a fitted effect of over 60% in size. Note: potency is the fitted concentration of half-maximal effect. The essentials: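 Luminescent read-out of luciferin formed by 5 nM human CYP2D6 demethylating 30 uM Luciferin-ME EGE (Km level) over 60 min at room temperature after NADPH regeneration addition. Data normalized to full inhibition by 1.43 uM quinidine.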
Cytochrome P450 2D6 (Homo sapiens), sequence (P10635 whole entry, looked up): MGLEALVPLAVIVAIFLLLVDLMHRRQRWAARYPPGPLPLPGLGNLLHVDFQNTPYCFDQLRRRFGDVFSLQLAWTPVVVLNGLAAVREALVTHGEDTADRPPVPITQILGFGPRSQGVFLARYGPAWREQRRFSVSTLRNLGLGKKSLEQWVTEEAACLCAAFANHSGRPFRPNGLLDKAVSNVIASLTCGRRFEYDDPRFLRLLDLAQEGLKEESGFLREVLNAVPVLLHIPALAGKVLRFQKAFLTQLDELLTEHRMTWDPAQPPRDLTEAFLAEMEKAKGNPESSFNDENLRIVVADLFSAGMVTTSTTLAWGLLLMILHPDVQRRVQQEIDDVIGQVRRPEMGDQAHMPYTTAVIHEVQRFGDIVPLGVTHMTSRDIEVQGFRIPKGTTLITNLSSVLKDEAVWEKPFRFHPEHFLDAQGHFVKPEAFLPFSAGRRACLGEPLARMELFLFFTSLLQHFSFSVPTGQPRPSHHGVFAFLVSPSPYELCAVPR

The target of assay [5] is Cytochrome P450 3A4 (Homo sapiens) (UniProt P08684). The assay can be described thus: qHTS Assay for Inhibitors and Substrates of Cytochrome P450 3A4 (AID 884). Note: series mostly up to about 57 µM; nearly all actives have a fitted effect of over 50% in size. The essentials: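 Luminescent readout of luciferin produced by CYP3A4 (20 nM) dealkylation of Luciferin-PPXE, 25 uM (its KM). NADPH-driven reaction ran 60 min at RT after 10 min compound preincubation; data scaled to 57 uM ketoconazole as 100% inhibition.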
Cytochrome P450 3A4 (Homo sapiens), sequence (P08684 whole entry, looked up): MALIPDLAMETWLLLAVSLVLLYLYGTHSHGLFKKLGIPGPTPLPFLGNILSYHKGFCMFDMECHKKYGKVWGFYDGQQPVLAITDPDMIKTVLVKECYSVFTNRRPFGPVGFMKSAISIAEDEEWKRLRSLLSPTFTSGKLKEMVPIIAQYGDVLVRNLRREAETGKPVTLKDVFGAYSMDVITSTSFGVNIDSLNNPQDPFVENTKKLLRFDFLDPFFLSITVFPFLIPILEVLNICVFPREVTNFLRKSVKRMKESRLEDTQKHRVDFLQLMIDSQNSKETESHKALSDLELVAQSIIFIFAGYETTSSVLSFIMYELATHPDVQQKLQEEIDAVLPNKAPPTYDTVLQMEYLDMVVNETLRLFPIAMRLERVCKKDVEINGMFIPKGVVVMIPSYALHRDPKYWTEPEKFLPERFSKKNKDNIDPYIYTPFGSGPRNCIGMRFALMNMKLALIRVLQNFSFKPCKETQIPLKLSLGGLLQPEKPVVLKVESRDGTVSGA

Guanine nucleotide-binding protein G(i) subunit alpha-1 (Homo sapiens), sequence (P63096 whole entry, looked up): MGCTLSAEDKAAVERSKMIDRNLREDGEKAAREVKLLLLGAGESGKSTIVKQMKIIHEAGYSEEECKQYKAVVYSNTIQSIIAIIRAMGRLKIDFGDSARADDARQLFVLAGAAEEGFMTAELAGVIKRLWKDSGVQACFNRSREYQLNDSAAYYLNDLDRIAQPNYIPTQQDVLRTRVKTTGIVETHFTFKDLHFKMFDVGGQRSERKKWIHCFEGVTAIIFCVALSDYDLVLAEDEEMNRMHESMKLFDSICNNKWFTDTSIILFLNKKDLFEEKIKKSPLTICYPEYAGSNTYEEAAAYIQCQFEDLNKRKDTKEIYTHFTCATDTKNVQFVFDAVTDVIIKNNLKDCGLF
Cytochrome P450 2C9 (Homo sapiens), sequence (P11712 whole entry, looked up): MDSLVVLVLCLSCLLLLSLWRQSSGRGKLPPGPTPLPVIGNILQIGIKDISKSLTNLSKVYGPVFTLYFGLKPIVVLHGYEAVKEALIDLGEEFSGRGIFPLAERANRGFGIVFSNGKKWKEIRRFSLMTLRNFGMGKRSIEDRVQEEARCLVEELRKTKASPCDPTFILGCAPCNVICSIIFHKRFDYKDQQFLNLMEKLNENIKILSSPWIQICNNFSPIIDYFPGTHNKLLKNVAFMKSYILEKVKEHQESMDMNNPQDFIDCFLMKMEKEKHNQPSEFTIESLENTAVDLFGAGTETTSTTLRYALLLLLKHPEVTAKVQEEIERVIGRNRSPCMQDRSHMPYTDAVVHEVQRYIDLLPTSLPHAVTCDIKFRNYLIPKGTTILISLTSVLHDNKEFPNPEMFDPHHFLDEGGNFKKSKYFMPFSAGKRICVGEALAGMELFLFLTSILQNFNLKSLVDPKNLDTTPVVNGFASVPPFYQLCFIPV

Consider `CC1=NS(=O)(=O)c2cc(Cl)ccc2N1`, for which the Potency result in assay [1], in assay [2] and in assay [3] was “inactive” each time. Moreover, the Potency entry in assay [4] is “inactive and 7.94 µM (active)”.
Regarding `CCCOc1ccccc1-c1nc2n[nH]nc2c(=O)[nH]1`, the Potency entry in assay [1] was “inactive”. The compound was classed as inactive in assay [5].
In the case of `C[N+](C)(C)CCOC(=O)CCC(=O)OCC[N+](C)(C)C`, the Potency entry in assay [1] is “inactive”.
On to `CN(C)C(=O)Oc1cccc([N+](C)(C)C)c1`, for which the Potency result in assay [1] was “inactive”. Also, the outcome in assay [5] was inactive.
As for `CC1=C(C)C(=O)C(CCCCC#CCCCC#CCO)=C(C)C1=O`, the Potency result in assay [1] is “inactive”. The Potency in assay [2] is 5.01 µM (active); in assay [4], 31600 nM (active).
Consider `COC(=O)[C@@H](N)Cc1ccc(O)c(O)c1`, for which the Potency result in assay [1] and in assay [3] was “inactive” throughout.
As to `NC(N)=NC(=O)Cc1c(Cl)cccc1Cl`, the Potency result in assay [1], in assay [2] and in assay [3] was “inactive” in each case. The Potency in assay [4] was 126 nM (active).
Consider `CCO/C([O-])=N/c1c[n+](N2CCOCC2)no1`, for which the Potency entry in assay [1], in assay [2], in assay [3] and in assay [4] was “inactive” throughout.
`CCCN(CCC)CCc1cccc2c1CC(=O)N2`: the Potency entry in assay [1] was “inactive”. In addition, in assay [5], the compound was called inactive.
Take `NCCCNCCSP(=O)(O)O`: the Potency entry in assay [1] is “inactive”.
Consider `Cc1ccc(S(=O)(=O)NC(=O)NN2CCCCCC2)cc1`, for which the Potency result in assay [1] was “inactive”.
On to `C[N+](C)(C)CCOC(N)=O`, for which the Potency entry in assay [1] is “inactive”. For the same compound, the call in assay [5] was inactive.
In the case of `CC[N+](C)(C)c1cccc(O)c1`, the Potency entry in assay [1] is “inactive”. The result in assay [5] was inactive.
For the compound `Cc1ccc(Cl)c(Nc2ccccc2C(=O)O)c1Cl`, the Potency entry in assay [1] is “inactive”. Moreover, the Potency in assay [2] was 7.94 µM (active) and 1.26 µM (active); in assay [3], 20 µM (active) and 12.6 µM (active) and 25.1 µM (active). The call in assay [5] was inactive.
Turning to `CN(C(=O)CCCOc1ccc2[nH]c(=O)ccc2c1)C1CCCCC1`, the Potency entry in assay [1], in assay [2], in assay [3] and in assay [4] was “inactive” throughout.
For `Cc1ccc(=O)n(-c2ccccc2)c1`, the Potency result in assay [1], in assay [2] and in assay [4] was “inactive” throughout.
For `O=C(O)CP(=O)(O)O`, the Potency result in assay [1] is “inactive”.
For `CN(C)C(=O)Oc1ccc[n+](C)c1`, the Potency result in assay [1] was “inactive”. In addition, in assay [5], the compound was classed as inactive.
In the case of `CNCCCN1c2ccccc2CCc2ccccc21`, the Potency result in assay [1] was “inactive”.
Turning to `CCn1cc(C(=O)O)c(=O)c2cc3c(cc21)OCO3`, the Potency entry in assay [1] was “inactive”. For the same compound, the call in assay [5] was inactive.
With `CCN(CC)CCNC(=O)c1cc(S(C)(=O)=O)ccc1OC`, the Potency result in assay [1] and in assay [2] was “inactive” each time. Besides, the compound was classed as inactive in assay [5].
Consider `CCN1CCc2nc(N)oc2CC1`, for which the Potency result in assay [1] and in assay [3] was “inactive” throughout.
As for `C[C@H](CS)C(=O)N1CCC[C@H]1C(=O)O`, the Potency result in assay [1], in assay [2] and in assay [4] was “inactive” each time. In assay [5], the call was inactive.
On to `Cc1nc2ccccn2c(=O)c1CCN1CCC(C(=O)c2ccc(F)cc2)CC1`, for which the Potency result in assay [1], in assay [2] and in assay [3] was “inactive” in each case.
On to `Brc1c(NC2=NCCN2)ccc2nccnc12`, for which the Potency result in assay [1], in assay [2] and in assay [3] was “inactive” in each case.
As for `COc1ccc2c(c1OC)C(=O)O[C@@H]2[C@H]1c2c(cc3c(c2OC)OCO3)CCN1C`, the Potency in assay [2] is 0.126 µM (active).
On the same count and under the same terms, next, `CN(C)CCN(Cc1cccs1)c1ccccn1`: “inactive”.
